A selection: hits, their analogues and other compounds. The true share with any hit is near 3.5%.
TEAD-YAP inh – TEAD-YAP interaction inhibition | HEK-TIYL cells, TEAD-Gal4/YAP UAS-luciferase luminescence | inhibition, % at 9.12 µM | actives 1.4% (n = 640,000) | AID 1259422; in the data active = inhibition above about 32%;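 also: 0% = median of test compound wells and 100% = reference inhibitor wells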
MITF inh – human MITF inhibition, primary screen; AlphaScreen MITF homodimerization, bead proximity signal; AID 1259374; actives 0.91% (n = 650,000); inhibition, % at 2.6 µM; O75030; in the data active = inhibition above about 50%;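 also: 0% = vehicle wells with protein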
GPR151 ag – activators of human GPR151; actives 1% (n = 650,000); PathHunter beta-arrestin GPR151 cells, luminescence; AID 1508602; Q8TDV0; activation, % at 11.2 µM; in the data active = activation above about 4.9%;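 also: 0% = median of compound wells and 100% = cells with positive control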
FBW7 activator – activators of human E3 ligase FBW7; Q969H0; normalized activity (activation), % at 26.1 µM; actives 0.13% (n = 650,000); AlphaScreen FBW7–phospho-cyclin E peptide binding, activator screen; AID 1259310; in the data active = normalized activity above about 1.9%;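 also: purified mutant Fbw7 with reduced substrate affinity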
Target sequence (Q969H0 whole entry, looked up): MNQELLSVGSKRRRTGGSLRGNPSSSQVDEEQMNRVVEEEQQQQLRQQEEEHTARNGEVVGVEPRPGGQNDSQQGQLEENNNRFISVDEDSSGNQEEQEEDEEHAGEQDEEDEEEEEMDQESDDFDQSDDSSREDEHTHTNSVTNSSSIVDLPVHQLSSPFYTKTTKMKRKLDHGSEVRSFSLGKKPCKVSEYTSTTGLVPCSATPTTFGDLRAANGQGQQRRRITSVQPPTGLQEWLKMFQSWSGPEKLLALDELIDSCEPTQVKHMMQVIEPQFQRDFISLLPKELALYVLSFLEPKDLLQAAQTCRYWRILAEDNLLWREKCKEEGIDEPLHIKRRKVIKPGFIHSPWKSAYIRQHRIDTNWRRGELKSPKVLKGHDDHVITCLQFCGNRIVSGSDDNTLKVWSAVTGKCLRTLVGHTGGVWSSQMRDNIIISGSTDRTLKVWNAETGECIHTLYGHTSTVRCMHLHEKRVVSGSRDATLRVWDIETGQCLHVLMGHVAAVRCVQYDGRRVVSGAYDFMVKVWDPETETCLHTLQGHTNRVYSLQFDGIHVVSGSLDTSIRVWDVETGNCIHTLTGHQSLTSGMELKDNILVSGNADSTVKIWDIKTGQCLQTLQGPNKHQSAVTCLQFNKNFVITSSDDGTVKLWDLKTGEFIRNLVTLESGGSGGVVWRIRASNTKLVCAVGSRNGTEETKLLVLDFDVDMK
MITF inh conf – confirmation of human MITF inhibitors; shares compounds with MITF inh; AlphaScreen MITF homodimerization, biotin/His-MITF beads; inhibition, % at 2.6 µM; actives 16% (n = 4,700); AID 1259372;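 active = inhibition above a cutoff derived from the DMSO control wells, cut at about 28% in these data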;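 also: 0% = MITF dimer wells with DMSO only; inhibitors lower the bead chemiluminescence by keeping MITF from dimerizing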
AlphaScreen DR – counter-screen: compounds optically interfering with AlphaScreen | shares compounds with MITF inh | AlphaScreen optical interference counterscreen, cell-free | IC50, µM | actives 6% (n = 480); call rule not given here
AlphaScreen intf2 – optically interferes with AlphaScreen signal. LysRS AlphaScreen counterscreen, signal interference, triplicate. inhibition, % at 2.6 µM. shares compounds with MITF inh. AID 1259376. actives 7.6% (n = 4,700);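 active = inhibition above a cutoff derived from the DMSO control wells, cut at about 30% in these data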
* hit, by the source's call; · = not tested or not shown; ! = not active in a repeat.

SMILES | TEAD-YAP inh | MITF inh | GPR151 ag | FBW7 activator | MITF inh conf | AlphaScreen intf2 | others
O=C(C1CCCN(Cc2ccccc2F)C1)N1CCCCC1 (centres undefined) | 8.9 | 69.0* | -1.2 | 0.0 | 11.5 | 17.3
Cc1ccc(S(=O)(=O)NCC(=O)N/N=C/c2ccco2)cc1 | -0.7 | 5.1 | 1.9 | 0.3 | · | ·
COc1ccc(C(=O)N2CCN(c3ccc(Cl)cc3)CC2)c(OC)c1 | 16.0 | 10.9 | 0.7 | -0.2 | · | ·
COC(=O)c1ccc(NC(=O)CN2CCN(CC#N)CC2)cc1 | -6.8 | 71.0* | -0.9 | 0.3 | 9.8 | -2.6
CCN1CCN(CC(=O)Nc2ccc(N3CCCCC3)cc2)CC1 | -1.1 | 81.0* | 0.5 | -0.1 | -7.6 | -3.0
COc1ccccc1C1(O)CC2CCC(C1)N2C(=O)c1cccnc1 (centres undefined) | 10.1 | 73.0* | -0.5 | 0.0 | 7.8 | 16.3
O=C(Oc1ccc([N+](=O)[O-])c2cccnc12)c1ccc(F)cc1 | 13.2 | 60.2* | 0.6 | -0.3 | 66.4* | 100.1*
c1ccc2c(OCCOCCNCCN3CCOCC3)cccc2c1 | 5.6 | 52.4* | 1.2 | 0.1 | 7.2 | 20.5
Cc1nc2c(C(=O)NCc3cccnc3)cnn2c(C)c1Cc1cccc(Cl)c1 | -0.4 | 0.4 | 1.0 | -0.4 | · | ·
COc1ccc(C2Oc3c(OC)cccc3C3CC(c4ccco4)=NN32)cc1 (centres undefined) | -67.5 | 13.1 | -1.3 | 0.0 | · | ·
CSc1ccc(CN2CCN(S(=O)(=O)c3ccccc3[N+](=O)[O-])CC2)cc1 | -1.4 | 56.7* | -2.3 | 0.4 | 10.0 | 17.3
CC1CCN(Cc2csc(N)n2)CC1 | 4.6 | 52.9* | 4.1 | 0.2 | 15.8 | 12.7
Cc1ccc2oc(=O)c3cc(C(=O)Nc4cccnc4)sc3c2c1 | -7.0 | 9.7 | -0.2 | 0.1 | · | ·
Cc1ccc(NC(=O)c2ccc(Nc3nc(-c4ccccc4)c4cc(C)ccc4n3)cc2)cc1 | -3.1 | 4.2 | 0.7 | 0.0 | · | ·
COc1ccccc1Oc1nc([N+](=O)[O-])nn1C | 0.7 | 11.4 | 0.3 | 0.1 | · | ·
O=c1c2c3c(sc2nc2n1CCCCC2)CCC3 | -25.8 | 70.6* | 0.3 | 0.0 | -5.3 | 0.2
CCOC(=O)c1[nH]c(C)c(C(=O)Nc2ccc(F)cc2)c1C | -2.7 | 9.4 | -0.5 | -0.1 | · | ·
Cn1c(NC(=O)c2ccc(Cl)c(Cl)c2)nc2ccccc21 | -19.9 | 22.4 | 0.2 | 0.2 | · | ·
COc1ccccc1/C=C/C1N=C(c2ccccc2)NO1 (centres undefined) | -59.6 | 4.6 | 0.8 | -0.1 | · | ·
O=C(Nc1c2c(nn1-c1ccc(F)cc1)CS(=O)(=O)C2)c1ccccc1F | -5.9 | -0.9 | 0.6 | -0.1 | · | ·
CS(=O)(=O)Nc1ccc(C(=O)NCc2ccccn2)cc1 | -5.0 | 70.0* | 1.0 | 0.7 | -5.7 | -7.9
Cc1cccc(Nc2c([N+](=O)[O-])cc([N+](=O)[O-])c3nonc23)c1 | -13.9 | 55.6* | -0.2 | 0.0 | -4.8 | 6.1
CN(CC(=O)NC1CCCC1)S(=O)(=O)c1ccccc1 | 7.5 | -0.1 | -0.3 | -0.2 | · | ·
O=C(O)c1ccc(CNC(=O)c2cocc2C(=O)O)o1 | -3.9 | 55.0* | -0.6 | 0.0 | 38.1* | 6.9 | AlphaScreen DR=>7.32
N#C/C(=C/Nc1ccccc1F)c1nc(-c2ccc([N+](=O)[O-])cc2)cs1 | -1.1 | 67.5* | 1.7 | 0.1 | 0.3 | 2.9
SMILES | TEAD-YAP inh | MITF inh | GPR151 ag | FBW7 activator | MITF inh conf | AlphaScreen intf2 | others
CCOc1ccccc1C(=O)Nc1ccc2c(c1)C(=O)Nc1ccccc1O2 | -1.9 | 52.8* | 3.5 | -0.1 | -7.3 | -10.3
NS(=O)(=O)c1ccc(NC(=O)CCCN2C(=O)c3ccccc3C2=O)cc1 | 14.3 | 11.9 | -1.3 | 0.2 | · | ·
CN(C)CCOc1cccc(C(F)(F)F)c1 | -1.3 | 87.8* | 1.8 | -0.6 | 5.7 | 7.9
CCOC(=O)N1CCN(C(=O)CCc2nnc(CCc3ccccc3OC)o2)CC1 | -10.9 | 10.5 | -0.6 | 0.1 | · | ·
COC(=O)c1ccc(OCCN2CCOCC2)cc1 | -20.4 | -4.9 | 2.4 | 0.0 | · | ·
CCN1CCN(CCCOc2cccc(C(F)(F)F)c2)CC1 | 15.8 | 56.4* | -0.2 | 0.1 | 13.9 | 10.2
CC(C)c1ccc(-c2c(NCCN3CCCCCC3)c(=O)c2=O)cc1 | 1.8 | 5.7 | -1.2 | 0.4 | · | ·
CS(=O)(=O)N(CC(=O)Nc1ccc(OCc2ccccc2)cc1)C1CCCCC1 | 8.5 | 15.2 | 0.1 | -0.1 | · | ·
CCCOC(=O)CSC1=C(C#N)C(c2ccc(O)cc2)CC(=O)N1 (centres undefined) | -1.3 | 4.9 | 0.0 | 0.1 | · | ·
CCOc1ccc(OCCN2CCOCC2)cc1 | -18.3 | 75.7* | 0.7 | 0.0 | 9.7 | 15.5
C=CCSc1nnc2c(n1)OC(c1cccc(O)c1)Nc1ccc(Br)cc1-2 (centres undefined) | -0.5 | -0.4 | 0.7 | -0.1 | · | ·
O=C(NCc1ccccc1)C1CCN(c2ccc(Nc3ccc(-n4ccnc4)cc3)nn2)CC1 | 2.0 | 10.6 | -1.9 | -0.1 | · | ·
CC(Cc1cnccn1)NC(=O)c1ccc(OC2CCN(Cc3ccccn3)CC2)cc1 (centres undefined) | -7.7 | 2.1 | -1.0 | -0.1 | · | ·
O=[N+]([O-])c1ccccc1OCCCOc1ccccc1[N+](=O)[O-] | -70.5 | 11.9 | 2.2 | 0.0 | · | ·
CCOC(=O)c1nc(Nc2ccc(OCC)cc2)c2ccccc2n1 | 2.4 | 16.8 | 0.8 | -0.1 | · | ·
CCC(C)N1CCN(C(=O)c2cc(OC)c(OC)c(OC)c2)CC1 (centres undefined) | -3.9 | 51.4* | -0.7 | 0.0 | -8.9 | -0.3
CCN1CCN(CC(=O)Nc2cccc(F)c2)C(=O)C1=O | -2.5 | -6.2 | 0.6 | -0.2 | · | ·
CN1CCN(CCOc2ccc(C(=O)c3ccccc3)cc2)CC1 | -16.9 | 81.1* | 3.1 | 0.5 | 2.9 | 0.2
O=C1CCCCC1CNc1cccc(C(F)(F)F)c1 (centres undefined) | 4.2 | 74.2* | -1.0 | 0.0 | 3.8 | 17.5
CCn1cc2c(n1)-c1c(oc(C(=O)Nc3cccc(OC)c3)c1C)CC2 | -31.0 | -2.2 | -0.6 | 0.0 | · | ·
CCCCC(=O)NCCNc1nc2c(c(=O)n(C)c(=O)n2C)n1Cc1ccc(Cl)cc1 | 8.3 | 6.2 | -0.3 | 0.0 | · | ·
Fc1cccc(CN2CCN(CC3CC4C=CC3C4)CC2)c1 (centres undefined) | 5.3 | 70.5* | -0.3 | 0.3 | -2.8 | -2.1
O=C(CNCCN1CCOCC1)Nc1ccccc1N1CCOCC1 | 2.6 | 63.9* | -0.2 | 0.2 | -11.9 | -9.0
COc1cc(OC)c(OC)cc1CN1CCN(Cc2cc(OC)c(OC)cc2Br)CC1 | 7.5 | 71.9* | -0.6 | -0.4 | 12.1 | 19.3
C=CC[C@@H]1/C=C(\C)C[C@H](C)C[C@H](OC)[C@H]2O[C@@](O)(C(=O)C(=O)N3CCCC[C@H]3C(=O)O[C@H](/C(C)=C/[C@@H]3CC[C@@H](O)[C@H](OC)C3)[C@H](C)[C@@H](O)CC1=O)[C@H](C)C[C@@H]2OC | 8.8 | 111.3*! | -0.3 | -0.2 | 122.2* | 100.2*
O=[N+]([O-])c1cc(/C=N/n2cncn2)ccc1N1CCCCC1 | 15.5 | 27.2 | 0.0 | 0.6 | · | ·
